# Results: PubChem BioAssay (Tox21)
# Where “and” joins values, the source holds several entries; their conditions need not be identical. Equal entries are not always repeated. Inconclusive results are not listed. Entries that show only a call come without a potency. More than one record can exist for a structure, and the calls need not agree. Calls of active or inactive are those of the source. Calls come from the whole dose curve.
# Assay: p53 small molecule agonists, cell-based qHTS assay with rat liver microsomes: qHTS cell viability counter screen (AID 1963580); note: potency is the fitted concentration of half-maximal effect
# Conditions: p53RE-bla HCT-116 + rat microsomes, ATP viability, 16 h; series mostly up to 66 µM
# How it was run: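 p53RE-bla HCT-116 cells were exposed 16 h at 37 C to compounds with rat liver microsomes (0.5 mg/mL) and NADPH (0.5 mg/mL). Viability was measured in the same wells as ATP content by CellTiter-Glo luminescence.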
# Note: nearly all actives have a fitted effect of over 45% in size.
row,Structure (SMILES),Potency
1,N#CCCO,inactive
2,C=CCSSCC=C,inactive
3,C=CCc1cc(OC)c2c(c1)OCO2,inactive
4,c1ccc(-c2cccc(-c3ccccc3)c2)cc1,inactive
5,c1ccc(NNc2ccccc2)cc1,inactive
6,O=c1[nH]c2ccccc2n1C1CCN(CCCC(c2ccc(F)cc2)c2ccc(F)cc2)CC1,40.8 µM (active) and inactive
7,CCCCCCCCCCn1cc[n+](C)c1,36.7 µM (active) and inactive
8,OCCSSCCO,inactive
9,CCN,inactive
10,N#Cc1ccc(O)cc1,inactive
11,NCCOS(=O)(=O)O,inactive
12,O=S1OCC2C(CO1)C1(Cl)C(Cl)=C(Cl)C2(Cl)C1(Cl)Cl (stereo not drawn),inactive
13,ClC1=C(Cl)C2(Cl)C3C(Cl)C(Cl)CC3C1(Cl)C2(Cl)Cl (stereo not drawn),inactive
14,ClC(Cl)(Cl)Br,inactive
15,Cl/C=C/CCl,inactive
16,CCCCCCCCSC(=O)Oc1cc(Cl)nnc1-c1ccccc1,inactive
17,Cc1ccc(N)cc1N,inactive
18,[O-][Cl+]O,inactive
19,CC(C)Nc1ccc(Nc2ccccc2)cc1,36.2 µM (active) and 45.8 µM (active)
20,O=C(CCN1CC1)OCC(CO)(COC(=O)CCN1CC1)COC(=O)CCN1CC1,inactive
21,CC(C)(C)C(O)(CCc1ccc(Cl)cc1)Cn1cncn1 (stereo not drawn),inactive
22,CC1COC2(c3ccccc3Cl)c3cc(Cl)ccc3NC(=O)CN12 (stereo not drawn),inactive
23,CC(C)(C)OOC(C)(C)CCC(C)(C)OOC(C)(C)C,inactive
24,O=C(Cl)OCCOCCOC(=O)Cl,inactive
25,CCN(CC)C(=O)C(C)Oc1cccc2ccccc12 (stereo not drawn),inactive
26,CN(C)CCC#N,inactive
27,CCN(CCO)CCO,inactive
28,Nc1c(Br)cc([N+](=O)[O-])cc1[N+](=O)[O-],inactive

# Assay: p53 small molecule agonists, cell-based qHTS assay: qHTS cell viability counter screen (AID 1963581)
# Conditions: p53RE-bla HCT-116 viability, ATP luminescence, 16 h; series mostly up to 66 µM
# How it was run: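 p53RE-bla HCT-116 cells, compounds added 5 h after plating and incubated 16 h at 37 C. Cytotoxicity measured in the same wells as intracellular ATP by CellTiter-Glo luminescence after 30 min at room temperature.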
row,Structure (SMILES),Potency
1,N#Cc1ccc(Cl)cc1,inactive
2,O=NN(c1ccccc1)c1ccccc1,inactive
3,COC(=O)Nc1cccc(OC(=O)Nc2cccc(C)c2)c1,inactive
4,CC(Br)C(=O)O (stereo not drawn),inactive
5,CCN(CC)Cc1nccn1-c1ccc([N+](=O)[O-])cc1C(=O)c1ccccc1Cl,inactive
6,OCCOc1ccccc1,inactive
7,N#CC(c1ccccc1)c1ccccc1,inactive
8,O=C(NCO)NCO,inactive
9,Cc1cccc(N)c1N,inactive
10,CC(C)C(=O)OCC(C)(C)C(OC(=O)C(C)C)C(C)C (stereo not drawn),inactive
